Assay outcomes as filed in PubChem.
Anthrax LF inh2 – Bacillus anthracis LF protease inhibitors, primary screen, biochemical, multiplex microsphere, MLPCN library; multiplex microsphere protease cleavage assay; inhibition, % at 10 µM; actives 0.12% (n = 360,000); further: plate controls were buffer without enzyme for full effect and enzyme alone for no effect
Target sequence (P15917 whole entry, looked up): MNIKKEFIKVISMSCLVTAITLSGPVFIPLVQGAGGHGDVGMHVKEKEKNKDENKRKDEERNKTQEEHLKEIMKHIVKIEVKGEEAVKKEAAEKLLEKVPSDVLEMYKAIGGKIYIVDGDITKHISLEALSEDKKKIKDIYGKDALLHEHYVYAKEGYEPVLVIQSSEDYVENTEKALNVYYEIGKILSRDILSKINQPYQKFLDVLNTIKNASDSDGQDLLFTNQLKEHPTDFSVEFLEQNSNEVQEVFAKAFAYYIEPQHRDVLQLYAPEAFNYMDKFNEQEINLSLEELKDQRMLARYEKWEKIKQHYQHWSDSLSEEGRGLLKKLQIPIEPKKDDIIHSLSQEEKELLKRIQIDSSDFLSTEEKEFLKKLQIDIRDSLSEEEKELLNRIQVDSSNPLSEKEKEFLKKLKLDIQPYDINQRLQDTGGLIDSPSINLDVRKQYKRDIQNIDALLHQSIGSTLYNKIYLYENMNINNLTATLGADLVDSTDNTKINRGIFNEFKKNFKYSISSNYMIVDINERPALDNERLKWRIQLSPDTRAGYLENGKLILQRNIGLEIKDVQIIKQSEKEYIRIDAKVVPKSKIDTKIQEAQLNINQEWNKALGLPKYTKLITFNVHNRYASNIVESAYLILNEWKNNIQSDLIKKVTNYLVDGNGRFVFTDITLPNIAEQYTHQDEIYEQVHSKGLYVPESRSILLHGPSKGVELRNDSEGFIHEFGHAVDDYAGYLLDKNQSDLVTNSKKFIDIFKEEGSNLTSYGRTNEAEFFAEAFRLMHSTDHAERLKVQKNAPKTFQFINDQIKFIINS
Autofluor counter – compound fluorescence in toxin protease inhibitor counterscreen | compound autofluorescence counterscreen, microsphere flow cytometry; hits give high values | fluorescence intensity (no concentration beside the values) | actives 3.1% (n = 360,000); in the data active means fluorescence intensity above about 16000; inconclusive means no clear call, values can overlap the other calls
BoNT A protease – BoNT/A light chain protease inhibitors, primary screen, biochemical, flow cytometry, MLPCN library. actives 0.17% (n = 360,000). multiplex microsphere protease substrate cleavage. inhibition, % at 10 µM. AID 588499, 2011; further: plate controls were buffer without enzyme for full effect and enzyme alone for no effect
BoNT F protease – BoNT/F light chain protease inhibitors, primary screen, biochemical, flow cytometry, MLPCN library; Botulinum neurotoxin type F light chain protease (Clostridium botulinum); Multiplex microsphere protease cleavage assay; inhibition, % at 10 µM; actives 0.22% (n = 360,000); AID 588497, 2011; in the data active means inhibition above about 35%, passing the limit was not always enough; inconclusive means no clear call, values can overlap the other calls; further: plate controls were buffer without enzyme for full effect and enzyme alone for no effect
MazF activator – activators of E. coli MazEF toxin-antitoxin RNase, primary screen, biochemical, fluorescence, uHTS; Endoribonuclease toxin MazF (Escherichia coli (strain K12)), P0AE70; FAM/BHQ RNA-DNA oligo cleavage fluorescence, 5 h; activation, % at 20 µM; actives 0.32% (n = 350,000); AID 504720, 2011; in the data active means activation above about 50%
PfHsp40 rescue – rescue of yeast from PfHsp40 toxicity, primary screen, S. cerevisiae, ATP luminescence; S. cerevisiae expressing PfHsp40, growth rescue; actives 0.68% (n = 340,000); growth rescue, % at 12.5 µM; in the data active means growth rescue above about 28%, passing the limit was not always enough; inconclusive means no clear call, values can overlap the other calls;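 further: yeast W303a lacking pdr1 and pdr3 grown in galactose medium; growth measured after three days at 30 °C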
An asterisk follows results filed as active. Most compounds without a hit are left out; they make up all but 4.3% or so of the library. Unless noted, no stated cut-off is given here; in the data, active means inhibition above about 30%; inconclusive means no clear call, values can overlap the other calls; inactive means below that.

How did Cc1ccc2c(c1)N(S(=O)(=O)c1ccc(CN3C(=O)c4cccnc4C3=O)s1)CCO2 do in these assays?
Anthrax LF inh2: -2.4; Autofluor counter: 5720; BoNT A protease: -0.6; BoNT F protease: -5.7; MazF activator: 9.6; PfHsp40 rescue: -0.7

Results for O=S1(=O)CCN(C2CCCCCC2)CC1 ?
Anthrax LF inh2: 2.3; Autofluor counter: 3022; BoNT A protease: -0.5; BoNT F protease: 1.6; MazF activator: -13.8

How did CCCC1=C(C(=O)OCC)C(c2cc(Cl)cc(OC)c2OCc2ccccc2)NC(=O)N1 (stereo not drawn) do in these assays?
Anthrax LF inh2: -0.4; Autofluor counter: 21474*; BoNT A protease: 2.4; BoNT F protease: 1.7; MazF activator: 1.8; PfHsp40 rescue: -0.8

Results for COC(=O)CSc1nnc(-c2ccc(OC)c(OC)c2)o1 ?
Anthrax LF inh2: 3.4; Autofluor counter: 4772; BoNT A protease: 0.1; BoNT F protease: -2.7; MazF activator: -2.1; PfHsp40 rescue: -0.5

What do the screens show for `Cc1ccc(C(=O)COC(=O)CNC(=O)c2ccco2)cc1`?
Anthrax LF inh2: 1.0; Autofluor counter: 20040*; BoNT A protease: -1.0; BoNT F protease: -1.5; MazF activator: 5.1; PfHsp40 rescue: -0.4

Results for CCC(=O)Oc1ccc(-c2nc(-c3cccnc3)no2)cc1 ?
Anthrax LF inh2: 3.8; Autofluor counter: 20402*; BoNT A protease: -2.6; BoNT F protease: -3.9; MazF activator: -7.7; PfHsp40 rescue: 0.4

What do the screens show for `COc1ccc(N2CCCC2=N)c(OC)c1`?
Anthrax LF inh2: -11.3; Autofluor counter: 5495; BoNT A protease: -0.7; BoNT F protease: -0.2; MazF activator: 0.1; PfHsp40 rescue: -0.5

Results for Cc1ccc(NC(=O)CNC(=O)c2ccco2)cc1Cl ?
Anthrax LF inh2: 1.2; Autofluor counter: 3491; BoNT A protease: -0.7; BoNT F protease: -5.1; MazF activator: -17.9; PfHsp40 rescue: -0.1

What do the screens show for `CCn1c(SCC(=O)Nc2cc(C)on2)nnc1-c1cccnc1`?
Anthrax LF inh2: -1.6; Autofluor counter: 20847*; BoNT A protease: -1.0; BoNT F protease: -1.5; MazF activator: 0.9; PfHsp40 rescue: -0.7

Results for N/C(=N\OS(=O)(=O)c1ccc(Br)cc1)c1ccncc1 ?
Anthrax LF inh2: 2.6; Autofluor counter: 21736*; BoNT A protease: 2.9; BoNT F protease: 5.9; MazF activator: 3.2; PfHsp40 rescue: 0.2

How did Cc1ccc(-n2c(=O)c3sccc3n(CC(=O)N3CCCC3)c2=O)cc1 do in these assays?
Anthrax LF inh2: 0.9; Autofluor counter: 9658; BoNT A protease: -0.6; BoNT F protease: 0.8; MazF activator: 3.0; PfHsp40 rescue: -0.5

How did COc1ccc(C(=O)NN2CCCCC2)cc1OC do in these assays?
Anthrax LF inh2: 2.3; Autofluor counter: 22220*; BoNT A protease: inconclusive; BoNT F protease: 2.1; MazF activator: 1.5; PfHsp40 rescue: -0.4

How did C=CCn1c(N)c(C(=O)NC2CCCCC2)sc1=S do in these assays?
Anthrax LF inh2: 0.4; Autofluor counter: 23947*; BoNT A protease: -1.2; BoNT F protease: -1.5; MazF activator: 2.7; PfHsp40 rescue: -0.7

What do the screens show for `CC1=C(C(N)=O)C(c2ccc(Cl)cc2Cl)n2ncnc2N1` (stereo not drawn)?
Anthrax LF inh2: -0.7; Autofluor counter: 21777*; BoNT A protease: -0.4; BoNT F protease: -1.8; MazF activator: -5.1; PfHsp40 rescue: 0.4

Results for COc1ccc(C2CC(=O)N3C(=C2C#N)SCC3(O)c2ccccc2)cc1 (stereo not drawn) ?
Anthrax LF inh2: -3.7; Autofluor counter: 19377*; BoNT A protease: 2.9; BoNT F protease: 2.2; MazF activator: -8.1; PfHsp40 rescue: -0.2

What do the screens show for `COc1cc2c(cc1NC(=O)CSc1ccccn1)oc1ccccc12`?
Anthrax LF inh2: -2.9; Autofluor counter: 20567*; BoNT A protease: inconclusive; BoNT F protease: -3.4; MazF activator: -7.9; PfHsp40 rescue: -1.5

How did CC(=O)c1sc2nsc(SCCN3CCCC3)c2c1N do in these assays?
Anthrax LF inh2: -3.9; Autofluor counter: 5307; BoNT A protease: 0.9; BoNT F protease: -2.6; MazF activator: -18.2; PfHsp40 rescue: -0.3

How did Cc1cc(O)c(C(C[N+](=O)[O-])c2ccc(Cl)cc2Cl)c(=O)o1 (stereo not drawn) do in these assays?
Anthrax LF inh2: -3.8; Autofluor counter: 17730*; BoNT A protease: -7.4; BoNT F protease: -8.5; MazF activator: -12.1; PfHsp40 rescue: 0.3

What do the screens show for `CS(=O)(=O)N(CC(=O)N1CCN(c2ccccc2F)CC1)C1CCCCC1`?
Anthrax LF inh2: -1.2; Autofluor counter: 11157; BoNT A protease: -0.8; BoNT F protease: -7.2; MazF activator: 0.4; PfHsp40 rescue: 0.0

Results for Cc1ccc(Cn2cccc(-c3nc4ccccc4s3)c2=O)cc1 ?
Anthrax LF inh2: -2.6; Autofluor counter: 4380; BoNT A protease: 3.0; BoNT F protease: 4.1; MazF activator: 74.4*; PfHsp40 rescue: -0.3

What do the screens show for `CCC(Sc1nc(C)cc(C)n1)C(=O)NC1=NN=C(c2ccc(C)cc2)CS1` (stereo not drawn)?
Anthrax LF inh2: -2.9; Autofluor counter: 10787; BoNT A protease: 1.5; BoNT F protease: 2.5; MazF activator: -5.3; PfHsp40 rescue: 0.6

Results for CNC(=O)c1nc(C)n(-c2cc(Cl)cc(Cl)c2)n1 ?
Anthrax LF inh2: 1.9; Autofluor counter: 6044; BoNT A protease: -0.6; BoNT F protease: -5.0; MazF activator: 0.1; PfHsp40 rescue: -0.9

How did COc1ccc(OC)c(N(CC(N)=O)S(=O)(=O)c2ccc(OC)c(OC)c2)c1 do in these assays?
Anthrax LF inh2: -1.2; Autofluor counter: 20080*; BoNT A protease: 0.2; BoNT F protease: -0.1; MazF activator: -1.2; PfHsp40 rescue: -0.3

How did Cc1ccc(Cn2nnc3c(=O)[nH]c(C4CCN(S(=O)(=O)c5ccccc5F)CC4)nc32)cc1 do in these assays?
Anthrax LF inh2: 7.6; Autofluor counter: 3868; BoNT A protease: -4.4; BoNT F protease: -31.6; MazF activator: 1.8; PfHsp40 rescue: -0.8

Results for Cc1ccc(-c2cc(Cc3ccccn3)c(=O)[nH]n2)cc1 ?
Anthrax LF inh2: -8.1; Autofluor counter: 3032; BoNT A protease: -4.4; BoNT F protease: 3.7; MazF activator: 3.6; PfHsp40 rescue: -1.5

Results for COc1ccc(NC(=O)CN(C)C(=O)c2ccc(-c3ccccc3Cl)o2)cc1 ?
MazF activator: 1.9; PfHsp40 rescue: 3.6

Results for Cc1ccc2cc(CN(Cc3ccco3)S(=O)(=O)c3c(C)ccc4nsnc34)c(=O)[nH]c2c1 ?
Anthrax LF inh2: 2.4; Autofluor counter: 8055; BoNT A protease: 0.5; BoNT F protease: -4.8; MazF activator: 6.5; PfHsp40 rescue: 0.6
